Source: PubChem
In the library only some 1.9% were active in any assay of this set; here they are far more common.
Menin-MLL TR inh = qHTS Assay for Inhibitors Targeting the Menin-MLL Interaction in MLL Related Leukemias: Competition With Texas Red Labeled MLL-derived Mutant Peptide. Potency, µM (titrated, usually from 61.6 µM), for the others: at the top dose FP activity change, negative = inhibition, hits mostly inhibitors. actives 0.23% (n = 270,000). AID 1768, 2009. Menin + Texas Red MLL mutant peptide, fluorescence polarization; active = well fitted inhibition curve with a large enough effect in the polarisation, with a control signal flat, not every such curve was filed as active; inconclusive = small, poorly fitted or top-dose-only effect, or effect the other way, or a change in a side signal; inactive = no such curve, though single readings can be large or run the other way; the % refers to the polarisation; note: potency is the fitted concentration of half-maximal effect; % of control where 0% means no effect
PINK1 modulator = A Quantitative High throughput Screen to Identify Chemical Modulators of PINK1 Expression; Potency, µM (highest dose often 76.6 µM), inactives show at the highest dose activation (PINK1 increase), most hits filed as activators; PINK1 immunofluorescence, high-content cytometry, 24 h; actives 0.2% (n = 410,000); AID 624263, 2012; active = well fitted activation curve with a large enough effect; inconclusive = small, poorly fitted or top-dose-only effect; cell line not stated here; note: potency is the fitted concentration of half-maximal effect; % of control where 0% means no effect; nearly all actives have a fitted effect of over 65% in size
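Stable cell line, 250 cells/well, 12 h attachment; compounds pinned at 5 concentrations, 24 h; CCCP control. Fixed with nuclear dye, primary antibodies 12 h at 10 degrees C, secondary plus cell stain; laser-scanning cytometer read.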
ClpP mod = qHTS Assay for Activators of ClpP; ATP-dependent Clp protease proteolytic subunit (Bacillus subtilis (strain 168)), P80244; Potency, µM (top dose mostly 57.5 µM), for the others: at the highest dose activity change, negative = active; actives 1.9% (n = 340,000); purified B. subtilis ClpP, FRET peptide cleavage, 20 min; AID 651965, 2013; active = well fitted falling curve with a large enough effect; inconclusive = small, poorly fitted or top-dose-only effect; inactive = no such curve, though single readings can be large or run the other way; note: potency is the fitted concentration of half-maximal effect; the source files actives as falling curves though it sought activators and does not explain the sign; nearly all actives have a fitted effect of over 65% in size
Target sequence (P80244 whole entry, looked up): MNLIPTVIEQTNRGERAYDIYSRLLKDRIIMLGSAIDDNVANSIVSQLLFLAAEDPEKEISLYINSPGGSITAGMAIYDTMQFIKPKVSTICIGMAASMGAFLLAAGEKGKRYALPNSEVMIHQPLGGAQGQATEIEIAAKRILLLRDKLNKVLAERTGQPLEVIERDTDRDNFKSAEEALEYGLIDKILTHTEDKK
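ClpP 10 microg/mL final, pH 8 Tris/KCl buffer with BSA, glycerol, Tween-20; compound pinned in; FRET-FV substrate; RT 20 min; Ex320/Em430; ΔFRET vs ADEP 5.8 microM, DMSO, no enzyme.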
Epigenetic derep = Quantitative High-Throughput Screen for Regulators of Epigenetic Control | murine LDR cells, GFP reporter derepression, 30 h | Potency, µM (series often up to 53.9 µM), without a hit: top-dose GFP activation, hits mostly activators | actives 0.2% (n = 280,000) | AID 1865, 2009; active = well fitted activation curve with a large enough effect; inconclusive = small, poorly fitted or top-dose-only effect; note: potency is the fitted concentration of half-maximal effect; % of control where 0% means no effect; nearly all actives have a fitted effect of over 60% in size
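Reporter derepression read as number of fluorescent GFP-positive objects, 20-120 um in size, counted by laser-scanning cytometer. Mouse LDR line with an epigenetically silenced CMV-GFP locus; compound incubation 30 h, 37 C.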
Menin-MLL FL inh = qHTS Assay for Inhibitors Targeting the Menin-MLL Interaction in MLL Related Leukemias: Competition With Fluorescein Labeled MLL-derived Peptide; 290,000 tested, under 10 active; Fluorescence polarization, fluorescein-MLL peptide displacement from menin; FP activity change, % at 61.4 µM; AID 1766, 2009; active = well fitted curve in the direction sought with a large enough effect in the polarisation, not every such curve was filed as active; inconclusive = small, poorly fitted or top-dose-only effect, or effect the other way, or a change in a side signal; inactive = no such curve, though single readings can be large or run the other way; the % refers to the polarisation; note: % of control where 0% means no effect
CXXC DNA block = qHTS Fluorescence Polarization Assay for Inhibitors of MLL CXXC domain - DNA interaction | MLL-CXXC / FITC-HOXA9 DNA fluorescence polarization | actives 0.037% (n = 290,000) | Histone-lysine N-methyltransferase 2A (Homo sapiens), Q03164 | Potency, µM (titrated, usually from 115 µM), without a hit: top-dose activity change, negative = inhibition, actives largely listed as inhibitors | AID 2662, 2010; active = well fitted inhibition curve with a large enough effect in the polarisation, with a control signal flat, not every such curve was filed as active; inconclusive = small, poorly fitted or top-dose-only effect, or effect the other way, or a change in a side signal; inactive = no such curve, though single readings can be large or run the other way; the % refers to the polarisation; note: potency is the fitted concentration of half-maximal effect
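Fluorescence polarization: 7 uM MLL-CXXC (stock) preincubated 5 min with compounds, then 50 nM fluorescein-HOX-A9 DNA (stock) added; 30 min ambient. Buffer 50 mM Tris-HCl pH 7.5, 50 mM NaCl, 1 mM DTT, 0.05% BSA.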
* = called active by the depositor; ? = inconclusive; · = not tested or not shown; ! = a repeat was not active; [ ] = dose if it differs, or a comment.

SMILES | Menin-MLL TR inh | PINK1 modulator | ClpP mod | Epigenetic derep | Menin-MLL FL inh | CXXC DNA block
Cc1ccccc1Nc1oc(-c2ccccc2)nc1-c1ccccc1 | 7.7% | · | · | 1.1% | -6.7 | ·
O=c1cc(-c2ccccc2)oc2c1ccc1ccccc12 | 4.9%[24.8 µM] | · | · | 0.3% | -2.9 | ·
CC(=O)Nc1ccc(C(=O)OCC(=O)N2CC3(C)CC2CC(C)(C)C3)cc1 (configuration not stated) | · | 0.3% | · | · | · | ·
CN(C)c1ccc(/C=C/c2cc3ccccc3cn2)cc1 | · | · | -4.3% | · | · | ·
C=CCCc1ccc(C#N)c(SCc2c(C(=O)OCC)c3cc(OC(C)=O)c(Br)cc3n2C)n1 | -4.9% | 1.6% | 0.2% | 12.6µM* | -0.4 | -0.6%
CN(C)c1ccc(/C=C2\NC(=O)NC2=O)cc1 | · | -0.8% | -1.1% | · | · | ·
CC(=O)/C(=C\Nc1ccc(OCc2ccccc2)cc1)c1ccccc1 | 7.7% | 2.1% | -3.0% | 2.0% | -0.7 | -9.8%
Cn1cc(/C=N/n2cnc3scc(-c4ccc(Cl)cc4)c3c2=O)c2ccccc21 | 11.2µM* | 0.4% | -14.2% | 7.5% | -0.1 | 5.6%
Cc1ccc(S(=O)(=O)NC2(C(=O)O)CCCCC2)cc1 | 3.6% | -0.8% | 0.0% | 4.9% | -0.7 | 2.5%
COc1ccc(C2(O)CC3CCC(C2)N3c2nc(C)cc(C)c2C#N)cc1 (configuration not stated) | -21.4% | 2.7% | 28.2µM* | -2.2% | 5.2 | 22.7%
O=C(NCc1ccc(C(F)(F)F)cc1)c1ccc(-c2ccc(F)c(F)c2)c2ccoc12 | · | 2.1% | 28.2µM* | · | · | ·
CCCCCC(=O)N1CCN(CCN=CC2=C(O)CC(c3cccs3)CC2=O)CC1 (configuration not stated) | -0.2% | -1.0% | 31.6µM*! | -0.6% | -2.1 | -3.6%
CSc1ncccc1C(=O)NCC1Cc2cc(-c3cnccn3)cc(Cl)c2O1 (configuration not stated) | · | 0.2% | · | · | · | ·
O=C(CSc1nnc(COc2ccc(Cl)cc2)o1)Nc1ccc(N2CCOCC2)cc1 | · | 1.8% | 1.5% | · | · | ·
CCN(CC)CCNc1ccnc2cc(Cl)ccc12 | -13.0% | -4.0%[38.3 µM] | 31.6µM* | -0.9% | 1.8 | -2.9%
COc1cccc(-c2nc(=S)c3c(n2Cc2ccco2)CCCC3)c1 | -21.7% | 6.31µM* | 0.0% | -1.1% | 0.4 | -2.3%
CSc1nc(Sc2ccccc2Cl)c2ccccc2n1 | -0.3% | 3.4% | 31.6µM* | 0.0% | 2.0 | -7.4%
Cc1cc(C)c2nc(NNC(=O)c3ccc(S(=O)(=O)N4CC(C)CC(C)C4)cc3)sc2c1 (configuration not stated) | 10.1% | 10.7% | -5.2% | 5.3% | 8.6 | -6.2%
Cc1nn(CCc2nn[nH]n2)c2nc(C(F)(F)F)cc(C(F)(F)F)c12 | 3.8% | -0.1% | 10µM* | -8.7% | 0.8 | -8.0%
O=C(Cn1c(-c2cccs2)cc2ccccc21)N1CCN(c2ccccc2F)CC1 | · | -2.1% | 14.1µM* | -1.2% | · | ·
O=C(NCc1nnc2n1CCN(Cc1cc3c(cc1Cl)OCO3)CC2)c1cccc(F)c1 | · | -0.5% | · | · | · | ·
C(=C\c1cnc2ccccc2n1)/c1ccc2c(c1)OCO2 | · | 2.3% | -10.4% | · | · | ·
Cc1ccccc1Cn1c(=O)n(Cc2ccc(Cl)cc2)c(=O)c2cccnc21 | · | -0.5% | 25.1µM* | -1.1% | · | ·
c1ccc(-c2ccccc2-c2nc(-c3cccnc3)no2)cc1 | 13.8% | -0.5% | -2.5% | -0.1% | 2.8 | -2.4%
O=C(COc1cccc(F)c1)N1c2ccccc2Sc2ccccc21 | -10.6% | 7.6% | 0.9% | -0.9% | 2.7 | 6.5%
CCOC(=O)COc1ccccc1C1Nc2ccccc2C(=O)N1c1cccc(Cl)c1 (configuration not stated) | · | 0.9%[38.3 µM] | 25.1µM* | 2.5% | 0.1 | -0.2%
COc1ccc(OC)c(NC(=O)c2cnc(Nc3ccccc3OC)c3ccccc23)c1 | 3.8% | ? | 35.5µM* | 1.1% | 3.8 | 1.6%
COc1ccc2nc(NC(=O)C3CCCO3)sc2c1 (configuration not stated) | 15.3% | 3.0% | 0.4% | 4.4% | -2.0 | 3.9%
